Results as given in PubChem BioAssay (EPA / NIEHS).
Results filed as inconclusive are left out. Activity calls are given as the source filed them. How the source made its calls, unless noted: active means hit-call score of the fitted dose curve at least 0.9, where 1 is the maximum; inactive means score below 0.9.

How the values were obtained:
[1] = molecular target: CCAAT/enhancer-binding protein beta (Homo sapiens) (UniProt P17676); experiment: ATG_C_EBP_CIS: Attagene CIS-FACTORIAL HepG2 Assay for human CCAAT/Enhancer Binding Protein (C/EBP) beta (AID 2282927); conditions: HepG2 Attagene cis-factorial transcription factor reporter; actives raise or lower the signal
Outline: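 Endogenous C/EBPb-driven reporter transcripts measured in transfected human HepG2 cells at 24 h via RT-PCR and capillary electrophoresis of labelled fragments. Activity fitted in both directions relative to DMSO baseline.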

[2] = ATG_CMV_CIS: Attagene CIS-FACTORIAL HepG2 Assay for human CMV (Internal Marker) (AID 2282928); conditions: HepG2 CMV promoter reporter, transcription factor profiling; actives raise or lower the signal;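 further: endpoint acts as a background internal control marker rather than a target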
Outline: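 24 h chemical treatment, HepG2 with transient multi-reporter transfection; RNA → oligo(dT) RT → PCR → 6-FAM extension → HpaI digest → CE fluorescence. Bidirectional fit, DMSO negative control.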

[3] = molecular target: Aryl hydrocarbon receptor (Homo sapiens) (UniProt P35869); experiment: ATG_Ahr_CIS: Attagene CIS-FACTORIAL HepG2 Assay for human Aryl Hydrocarbon Receptor (Ahr) (AID 2282930); conditions: HepG2 AhR cis-factorial reporter transcription; actives raise or lower the signal
Outline: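 Reporter mRNA levels, quantified by RT-PCR and fluorescent capillary electrophoresis, reflect endogenous AhR transcriptional activity in HepG2 cells carrying transfected cis-promoter reporter constructs. Readout at 24 h post-dose; gain or loss fitted against DMSO baseline.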

[4] = ATG_AP_1_CIS: Attagene CIS-FACTORIAL HepG2 Assay for human Activator Protein 1 (AP-1) (AID 2282931); conditions: HepG2 Attagene cis-factorial AP-1 reporter mRNA; actives raise or lower the signal
Outline: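 We transfected HepG2 cells transiently with a set of cis-regulated reporter transcription units, dosed them for 24 h, and quantified reporter mRNA via RT-PCR and capillary electrophoresis, scoring gain or loss of signal relative to DMSO.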

[5] = ATG_EGR_CIS: Attagene CIS-FACTORIAL HepG2 Assay for human Early Growth Response 1 (EGR1) (AID 2282938); conditions: HepG2 Attagene CIS-FACTORIAL EGR reporter mRNA; actives raise or lower the signal
Outline: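 Multiplexed cis-reporter system in human hepatoma HepG2 cells, transiently transfected. Cells are dosed for 24 h; reporter transcripts are amplified, fluorescently tagged and sized by capillary electrophoresis, with DMSO as negative control.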

[6] = ATG_GLI_CIS: Attagene CIS-FACTORIAL HepG2 Assay for human Zinc Finger Protein GLI1 (AID 2282945); conditions: HepG2, Attagene cis-factorial reporter mRNA, GLI element; actives raise or lower the signal
Outline: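 Bidirectional curve fits relative to DMSO, using reporter mRNA levels from RT-PCR plus capillary electrophoresis. Cells were HepG2 transiently carrying cis-regulated reporter constructs, harvested 24 h after dosing.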

[7] = ATG_ISRE_CIS: Attagene CIS-FACTORIAL HepG2 Assay for human Interferon Regulatory Factor 1 (IRF1) binding to an Interferon-Stimulated Response Element (ISRE) (AID 2282948); conditions: HepG2 ISRE cis-reporter (Attagene), mRNA transcription readout; actives raise or lower the signal
Outline: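 Multiplexed mRNA reporter readout in human liver HepG2 cells: cis-element-driven reporters transfected, compound added for 24 h, transcripts amplified, fluorescently labelled and sized by capillary electrophoresis; curve fitting bidirectional against DMSO.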

[8] = ATG_M_06_CIS: Attagene CIS-FACTORIAL HepG2 Assay for M06 Transcription Factor (Internal Marker) (AID 2282950); conditions: HepG2 Attagene CIS-FACTORIAL M06 internal marker reporter; actives raise or lower the signal
Outline: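 HepG2 liver cells, 24 h exposure. Reporter transcripts from transfected cis-element constructs quantified by RT-PCR/capillary electrophoresis fluorescence. Bidirectional curve fit against DMSO.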

[9] = molecular target: Hypoxia-inducible factor 1-alpha (Homo sapiens) (UniProt Q16665); experiment: ATG_HIF1a_CIS: Attagene CIS-FACTORIAL HepG2 Assay for human Hypoxia Inducible Factor 1 (HIF1A) (AID 2282951); conditions: HepG2 Attagene cis-factorial HIF1a reporter transcription; actives raise or lower the signal
Outline: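 Cis-element reporter constructs were transiently transfected into HepG2 cells, which were treated for 24 h; reporter RNA was reverse-transcribed, amplified, labelled and resolved by capillary electrophoresis.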

[10] = molecular target: Heat shock factor protein 1 (Homo sapiens) (UniProt Q00613); experiment: ATG_HSE_CIS: Attagene CIS-FACTORIAL HepG2 Assay for human Heat Shock Transcription Factor 1 (HSE) (AID 2282953); conditions: HepG2 HSE cis-reporter, Attagene RNA transcription; actives raise or lower the signal
Outline: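 Endogenous transcription factor activity captured via cis-promoter reporter units transfected into HepG2; treatment lasted 24 h. Fluorescence intensity of reporter fragments analysed with bidirectional curve fitting, DMSO baseline.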

[11] = ATG_VDRE_CIS: Attagene CIS-FACTORIAL HepG2 Assay for human Vitamin D Receptor Element (VDRE) (AID 2282968); conditions: HepG2 VDRE cis-reporter transcription, actives raise or lower the signal
Outline: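 Readout is VDRE-driven reporter mRNA reflecting endogenous factor activity in human HepG2 cells, sampled 24 h post-dose. Quantification used labelled RT-PCR products separated by capillary electrophoresis; bidirectional analysis relative to DMSO.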

[12] = molecular target: X-box-binding protein 1 (Homo sapiens) (UniProt P17861); experiment: ATG_Xbp1_CIS: Attagene CIS-FACTORIAL HepG2 Assay for human X-box Binding Protein 1 (XBP1) (AID 2282972); conditions: HepG2 XBP1 cis-element reporter, Attagene multiplex; actives raise or lower the signal
Outline: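 Multiplexed cis-reporter readout in transfected HepG2 liver cells. Exposure lasted 24 hours. Activity in either direction was fitted against DMSO as negative control and baseline.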

[13] = molecular target: Transcriptional activator Myb (Homo sapiens) (UniProt P10242); experiment: ATG_Myb_CIS: Attagene CIS-FACTORIAL HepG2 Assay for human Myeloblastosis (Myb) Proto-Oncogene Transcription Factor (AID 2282986); conditions: HepG2 Attagene CIS-FACTORIAL Myb reporter transcription; actives raise or lower the signal
Outline: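 Using HepG2 liver cells bearing transiently transfected cis-promoter reporter constructs, the assay measures induction or loss of reporter mRNA after 24 hours of dosing. Detection used fluorescently labeled RT-PCR products separated by capillary electrophoresis.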

[14] = molecular target: Nuclear respiratory factor 1 (Homo sapiens) (UniProt Q16656); experiment: ATG_NRF1_CIS: Attagene CIS-FACTORIAL HepG2 Assay for human Nuclear Respiratory Factor 1 (NRF1) Orphan Gene (AID 2282987); conditions: HepG2 NRF1 cis-element reporter, Attagene multiplex; actives raise or lower the signal
Outline: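 Reporter mRNA induction or loss in HepG2 cells after 24 h dosing; cis-regulated reporter constructs report endogenous transcription-factor activity. Quantified by RT-PCR/capillary electrophoresis fluorescence, DMSO-referenced.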

[15] = ATG_NFI_CIS: Attagene CIS-FACTORIAL HepG2 Assay for human Nuclear Factor I (NFI) (AID 2282989); conditions: HepG2 cis-regulatory reporter, NFI response element transcription; actives raise or lower the signal
Outline: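 Cells: human liver HepG2, transiently transfected with promoter-regulated reporter transcription units. Exposure 24 h. Detection: fluorescent RT-PCR products separated by capillary electrophoresis, normalised to DMSO negative control.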

[16] = ATG_NRF2_ARE_CIS: Attagene CIS-FACTORIAL HepG2 Assay for human Nuclear Factor Erythroid 2 Related Factor 2 (NFR2) response to Antioxidant Response Elements (ARE) (AID 2282992); conditions: HepG2 Attagene ARE/NRF2 reporter, transcription factor activity; actives raise or lower the signal
Outline: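 Endogenous transcription factor activity in human liver HepG2 cells is tracked via a cis-element-driven reporter within a multiplexed set. mRNA induction is read by RT-PCR and capillary electrophoresis after 24 h, with DMSO as baseline.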

[17] = ATG_Oct_MLP_CIS: Attagene CIS-FACTORIAL HepG2 Assay for human Octamer-Binding Transcription Factor (Oct) (AID 2282993); conditions: HepG2 Attagene cis-factorial Oct reporter, mRNA; actives raise or lower the signal
Outline: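 HepG2, transient MRTU transfection, cis promoter elements; 24 h dosing; RT-PCR/CE fluorescence read-out of reporter mRNA; fit both directions vs DMSO.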

[18] = molecular target: Cellular tumor antigen p53 (Homo sapiens) (UniProt P04637); experiment: ATG_p53_CIS: Attagene CIS-FACTORIAL HepG2 Assay for human p53 Transcription Factor (AID 2282994); conditions: HepG2 p53 cis-element reporter, Attagene mRNA; actives raise or lower the signal
Outline: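 Steps: transfect HepG2 with multiplexed cis reporter constructs; dose chemicals 24 h; extract RNA, reverse-transcribe, PCR-amplify reporter sequences; FAM-label, HpaI-digest, resolve fragments by CE. Activity fitted both directions relative to DMSO.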

[19] = ATG_TAL_CIS: Attagene CIS-FACTORIAL HepG2 Assay for human TAL Basal Promoter (AID 2282966); conditions: HepG2 Attagene cis-factorial TAL promoter reporter; actives raise or lower the signal;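 further: background control endpoint measuring basal TAL promoter reporter mRNA not a specific factor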
Outline: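 Human hepatoma HepG2 cells, transfected with promoter-regulated reporter units, were treated 24 h. Reporter transcript levels, measured through RT-PCR and capillary electrophoresis, were fitted for gain or loss relative to DMSO.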

[20] = ATG_XTT_Cytotoxicity: Cytotoxicity Assessment in the Attagene TRANS-FACTORIAL HepG2 Assay (AID 2283584; active means hit-call score of the fitted dose curve at least 0.9, where 1 is the maximum)
Outline: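 24 h chemical exposure of reporter-transfected HepG2; XTT signal loss vs DMSO indicates cytotoxicity.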

Measured: AC50

Chain of Nuclear respiratory factor 1 (Homo sapiens) (Q16656 whole entry, looked up): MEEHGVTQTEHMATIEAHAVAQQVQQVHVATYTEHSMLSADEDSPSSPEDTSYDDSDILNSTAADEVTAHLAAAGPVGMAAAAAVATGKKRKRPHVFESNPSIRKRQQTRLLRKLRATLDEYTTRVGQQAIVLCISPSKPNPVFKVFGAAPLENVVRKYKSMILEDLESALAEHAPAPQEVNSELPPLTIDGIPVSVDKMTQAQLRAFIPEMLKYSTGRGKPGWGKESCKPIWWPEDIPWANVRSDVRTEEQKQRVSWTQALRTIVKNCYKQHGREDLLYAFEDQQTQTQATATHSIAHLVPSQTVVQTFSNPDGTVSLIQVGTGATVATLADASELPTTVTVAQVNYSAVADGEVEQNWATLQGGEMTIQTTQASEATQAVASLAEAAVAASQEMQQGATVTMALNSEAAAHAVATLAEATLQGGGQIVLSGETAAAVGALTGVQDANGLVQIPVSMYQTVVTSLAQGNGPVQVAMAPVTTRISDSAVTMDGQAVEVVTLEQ
Chain of Aryl hydrocarbon receptor (Homo sapiens) (P35869 whole entry, looked up): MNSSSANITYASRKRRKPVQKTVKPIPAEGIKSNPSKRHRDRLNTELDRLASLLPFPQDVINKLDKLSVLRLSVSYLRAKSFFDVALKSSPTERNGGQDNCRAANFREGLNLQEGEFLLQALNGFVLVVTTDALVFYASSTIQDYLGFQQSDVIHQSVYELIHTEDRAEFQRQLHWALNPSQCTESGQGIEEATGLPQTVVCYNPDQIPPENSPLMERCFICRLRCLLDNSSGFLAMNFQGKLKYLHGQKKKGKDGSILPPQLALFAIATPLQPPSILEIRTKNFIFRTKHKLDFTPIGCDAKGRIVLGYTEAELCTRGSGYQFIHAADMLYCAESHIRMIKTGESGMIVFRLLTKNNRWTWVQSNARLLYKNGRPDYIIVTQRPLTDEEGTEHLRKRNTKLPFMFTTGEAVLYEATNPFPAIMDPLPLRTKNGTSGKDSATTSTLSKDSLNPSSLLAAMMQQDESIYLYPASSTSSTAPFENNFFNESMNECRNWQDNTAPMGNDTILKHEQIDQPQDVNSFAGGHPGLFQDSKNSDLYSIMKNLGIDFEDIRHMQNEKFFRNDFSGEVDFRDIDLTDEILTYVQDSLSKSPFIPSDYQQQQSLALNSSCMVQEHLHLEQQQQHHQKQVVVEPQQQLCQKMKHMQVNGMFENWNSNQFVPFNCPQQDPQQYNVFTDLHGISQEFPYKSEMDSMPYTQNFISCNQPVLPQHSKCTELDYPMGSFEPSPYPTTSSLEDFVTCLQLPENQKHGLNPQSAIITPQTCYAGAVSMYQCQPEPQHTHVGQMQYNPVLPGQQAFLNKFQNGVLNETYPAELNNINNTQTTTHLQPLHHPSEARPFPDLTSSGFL
Chain of Heat shock factor protein 1 (Homo sapiens) (Q00613 whole entry, looked up, the tested form may be a part): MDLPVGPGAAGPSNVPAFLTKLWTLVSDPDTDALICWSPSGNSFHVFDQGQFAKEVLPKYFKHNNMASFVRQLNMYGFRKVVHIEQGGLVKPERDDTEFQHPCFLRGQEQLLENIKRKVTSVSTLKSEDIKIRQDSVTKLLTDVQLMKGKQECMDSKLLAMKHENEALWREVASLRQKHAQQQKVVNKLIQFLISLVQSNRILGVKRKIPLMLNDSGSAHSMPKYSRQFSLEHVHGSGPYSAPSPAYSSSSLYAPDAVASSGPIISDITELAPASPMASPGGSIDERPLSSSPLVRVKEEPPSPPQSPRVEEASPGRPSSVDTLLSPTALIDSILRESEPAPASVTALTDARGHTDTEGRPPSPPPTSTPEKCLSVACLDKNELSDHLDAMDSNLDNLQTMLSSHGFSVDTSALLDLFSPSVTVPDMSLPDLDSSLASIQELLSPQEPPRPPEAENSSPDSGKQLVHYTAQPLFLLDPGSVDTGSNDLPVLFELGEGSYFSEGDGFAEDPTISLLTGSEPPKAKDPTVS
Chain of CCAAT/enhancer-binding protein beta (Homo sapiens) (P17676 whole entry, looked up, the tested form may be a part): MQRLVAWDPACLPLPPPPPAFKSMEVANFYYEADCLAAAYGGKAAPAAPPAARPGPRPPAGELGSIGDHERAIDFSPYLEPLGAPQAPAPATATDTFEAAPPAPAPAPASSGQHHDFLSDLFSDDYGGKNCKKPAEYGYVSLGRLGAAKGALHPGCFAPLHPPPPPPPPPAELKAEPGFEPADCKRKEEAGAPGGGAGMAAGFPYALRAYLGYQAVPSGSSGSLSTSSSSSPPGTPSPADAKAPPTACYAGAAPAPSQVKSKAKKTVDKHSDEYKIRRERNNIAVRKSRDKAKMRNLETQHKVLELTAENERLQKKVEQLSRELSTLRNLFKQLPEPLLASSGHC
Chain of Transcriptional activator Myb (Homo sapiens) (P10242 whole entry, looked up): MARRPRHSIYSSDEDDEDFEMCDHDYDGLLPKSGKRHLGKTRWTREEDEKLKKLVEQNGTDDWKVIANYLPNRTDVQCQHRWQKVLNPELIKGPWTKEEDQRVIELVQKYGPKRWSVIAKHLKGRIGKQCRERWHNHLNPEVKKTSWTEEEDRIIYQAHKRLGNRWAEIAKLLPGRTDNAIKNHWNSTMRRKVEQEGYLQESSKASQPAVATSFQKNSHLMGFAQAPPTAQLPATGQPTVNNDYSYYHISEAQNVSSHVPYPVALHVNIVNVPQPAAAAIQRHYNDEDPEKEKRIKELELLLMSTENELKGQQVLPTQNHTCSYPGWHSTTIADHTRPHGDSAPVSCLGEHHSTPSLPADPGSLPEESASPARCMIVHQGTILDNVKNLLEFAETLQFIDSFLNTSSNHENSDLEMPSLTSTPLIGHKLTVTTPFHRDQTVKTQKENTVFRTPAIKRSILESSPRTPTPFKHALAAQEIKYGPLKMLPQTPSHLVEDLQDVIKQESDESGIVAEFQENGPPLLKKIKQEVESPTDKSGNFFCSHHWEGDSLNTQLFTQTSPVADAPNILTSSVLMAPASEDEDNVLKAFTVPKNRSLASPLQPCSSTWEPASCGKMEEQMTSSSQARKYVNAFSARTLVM
Chain of Cellular tumor antigen p53 (Homo sapiens) (P04637 whole entry, looked up, the tested form may be a part): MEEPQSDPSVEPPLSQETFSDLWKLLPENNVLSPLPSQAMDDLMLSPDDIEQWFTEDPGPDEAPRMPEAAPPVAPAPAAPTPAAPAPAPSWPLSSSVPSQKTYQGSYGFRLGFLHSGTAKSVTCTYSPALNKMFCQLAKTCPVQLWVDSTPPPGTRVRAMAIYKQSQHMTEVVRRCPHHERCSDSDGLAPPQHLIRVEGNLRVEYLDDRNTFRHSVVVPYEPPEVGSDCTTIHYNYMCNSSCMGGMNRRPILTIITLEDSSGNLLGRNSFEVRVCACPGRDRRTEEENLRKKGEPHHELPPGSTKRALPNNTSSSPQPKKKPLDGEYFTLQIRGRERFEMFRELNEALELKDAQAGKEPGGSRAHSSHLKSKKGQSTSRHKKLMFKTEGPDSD
Chain of Hypoxia-inducible factor 1-alpha (Homo sapiens) (Q16665 whole entry, looked up): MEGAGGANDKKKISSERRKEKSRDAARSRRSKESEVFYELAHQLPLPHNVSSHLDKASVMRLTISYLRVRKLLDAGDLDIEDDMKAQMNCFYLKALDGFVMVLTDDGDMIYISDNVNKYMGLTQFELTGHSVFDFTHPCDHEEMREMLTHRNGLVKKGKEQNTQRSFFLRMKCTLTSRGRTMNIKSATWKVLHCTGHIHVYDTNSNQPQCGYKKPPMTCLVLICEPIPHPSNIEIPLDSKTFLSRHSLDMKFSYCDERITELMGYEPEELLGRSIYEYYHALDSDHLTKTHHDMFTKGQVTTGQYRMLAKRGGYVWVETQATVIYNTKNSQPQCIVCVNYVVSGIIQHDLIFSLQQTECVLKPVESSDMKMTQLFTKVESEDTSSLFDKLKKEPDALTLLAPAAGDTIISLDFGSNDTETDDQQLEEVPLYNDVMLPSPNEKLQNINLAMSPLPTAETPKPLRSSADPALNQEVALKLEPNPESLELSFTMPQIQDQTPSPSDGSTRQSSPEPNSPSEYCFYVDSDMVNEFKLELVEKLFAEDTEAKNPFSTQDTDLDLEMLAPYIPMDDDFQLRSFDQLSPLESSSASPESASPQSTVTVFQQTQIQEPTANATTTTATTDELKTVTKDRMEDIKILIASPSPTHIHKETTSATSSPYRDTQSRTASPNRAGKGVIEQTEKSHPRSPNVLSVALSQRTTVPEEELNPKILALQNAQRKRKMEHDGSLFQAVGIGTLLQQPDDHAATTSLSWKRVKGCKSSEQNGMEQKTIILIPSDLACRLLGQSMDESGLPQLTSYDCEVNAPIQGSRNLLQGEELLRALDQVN
Chain of X-box-binding protein 1 (Homo sapiens) (P17861 whole entry, looked up): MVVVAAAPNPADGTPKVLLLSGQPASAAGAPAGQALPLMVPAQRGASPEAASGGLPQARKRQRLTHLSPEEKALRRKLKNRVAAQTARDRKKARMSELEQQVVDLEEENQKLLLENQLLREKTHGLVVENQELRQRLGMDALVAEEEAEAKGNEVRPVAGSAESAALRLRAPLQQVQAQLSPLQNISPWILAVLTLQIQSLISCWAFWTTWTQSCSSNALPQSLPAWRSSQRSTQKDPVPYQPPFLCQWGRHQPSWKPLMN

C[N+](=O)[O-]
not listed: [19] | [20]
inactive: all other assays above

CCCCOC(=O)CCC(=O)OCCCC
not listed: [11]
inactive: all other assays above

COc1ncc(F)c2nc(S(=O)(=O)Nc3c(F)cccc3F)nn12
not listed: [7] | [11] | [18]
inactive: all other assays above

CC1(C)C(=O)NC(=O)NC1=O
not listed: [6]
inactive: all other assays above

Cc1ccccc1CCl
not listed: [5] | [19] | [20]
inactive: all other assays above

ClCCCCCCCl
not listed: [18]
inactive: all other assays above

CCC(=O)c1ccc(Cl)cc1
not listed: [18]
inactive: all other assays above

Cc1ccc(OP(=O)(Oc2ccc(C)cc2)Oc2ccc(C)cc2)cc1 (tested in a mixture with another compound)
active: [11] 2.35 µM
not listed: [7] | [8] | [10] | [16]
inactive: all other assays above

O=C(O)CCCc1ccc(N(CCCl)CCCl)cc1
active: [18] 54.7 µM
not listed: [8] | [16]
inactive: all other assays above

O=C=Nc1ccccc1
active: [3] 9.05 µM
not listed: [18]
inactive: all other assays above

CC1(C)CC(=O)CC(C)(C)N1[O]
not listed: [8] | [16] | [19]
inactive: all other assays above

ClCC(Cl)Cl
not listed: [16] | [19]
inactive: all other assays above

CC1CCCC1.[C-]#[O+].[C-]#[O+].[C-]#[O+].[Mn]
active: [3] 12.5 µM | [7] 35.2 µM
not listed: [5]
inactive: all other assays above

CN(C)N
not listed: [8]
inactive: all other assays above

CCOC(=O)C1OC1(C)c1ccccc1 (configuration not stated)
not listed: [11] | [16]
inactive: all other assays above
